Assay [1] can be described thus: qHTS RealTime-Glo MT Cell Viability Assay in HepG2 cells - 8 hour (AID 1224873). Note: nearly all actives have a fitted effect of over 55% in size. Note: potency is the fitted concentration of half-maximal effect. An outline of the steps: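 Real-time viability: cells seeded at 600 per well together with NanoLuc and cell-permeant prosubstrate, compounds added after 5 h incubation. Luminescence tracked at 0, 8, 16, 24, 32 and 40 h of exposure.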
Assay [2] is described as follows: qHTS RealTime-Glo MT Cell Viability Assay in HEK293 cells - 40 hour (AID 1224874). Note: nearly all actives have a fitted effect of over 50% in size. Note: potency is the fitted concentration of half-maximal effect. The note with it: RealTime-Glo luminescence; max response: stronger effect = lower value. An outline of the steps: (§1)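 Viable HEK293 cells reduce a cell-permeant prosubstrate; the product diffuses out and is consumed by NanoLuc in the medium to give light. Compounds went in after a 5 h incubation and plates were read over the treatment course.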
Background: In qHTS, concentration-response curves come from the screen itself.

Assay [3] is described as follows: A CellTox Green Cytotoxicity Assay to monitor cytotoxicity in HepG2 cells - 16 hour (AID 1224876). Note: nearly all actives have a fitted effect of over 45% in size. Note: potency is the fitted concentration of half-maximal effect. An outline of the steps: (§2)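 Using 1536-well format, dye-containing HepG2 suspension was seeded, allowed 5 h at 37 C/5% CO2, dosed by pintool with compounds, positive and negative controls, and imaged for fluorescence across 40 h.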
Assay [4] is described as follows: qHTS RealTime-Glo MT Cell Viability Assay in HepG2 cells - 32 hour (AID 1224877). Note: nearly all actives have a fitted effect of over 55% in size. Note: potency is the fitted concentration of half-maximal effect. An outline of the steps:
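Tox21 10K library screened in qHTS format on HepG2 cells carrying RealTime-Glo reagents. Compounds were added after a 5 h preincubation, and the luminescent signal from continuous culture was measured repeatedly during 40 h treatment.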

Assay [5] is described as follows: A CellTox Green Cytotoxicity Assay to monitor cytotoxicity in HepG2 cells - 24 hour (AID 1224878). Note: nearly all actives have a fitted effect of over 45% in size. Note: potency is the fitted concentration of half-maximal effect. An outline of the steps: as §2
A short description of assay [6]: A CellTox Green Cytotoxicity Assay to monitor cytotoxicity in HepG2 cells - 40 hour (AID 1224879). Note: nearly all actives have a fitted effect of over 40% in size. Note: potency is the fitted concentration of half-maximal effect. An outline of the steps:
as §2

Assay [7] in a line: qHTS RealTime-Glo MT Cell Viability Assay in HEK293 cells - 0 hour (AID 1224880). Note: top concentration of the series differs between compounds; nearly all actives have a fitted effect of over 45% in size. An outline of the steps: as §1
The nature of assay [8]: A CellTox Green Cytotoxicity Assay to monitor cytotoxicity in HEK293 cells - 32 hour (AID 1224881). Note: nearly all actives have a fitted effect of over 40% in size. Note: potency is the fitted concentration of half-maximal effect. In outline: (§3)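 Fluorescence intensity, read at 0, 8, 16, 24, 32 and 40 h of compound treatment, reflected dye binding to DNA of dead HEK293 cells; compounds (23 nL, DMSO) were added 5 h after plating cells with reagent.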
Assay [9] can be described thus: A CellTox Green Cytotoxicity Assay to monitor cytotoxicity in HepG2 cells - 0 hour (AID 1224882). Note: nearly all actives have a fitted effect of over 35% in size. An outline of the steps:
as §2

Assay [10] can be described thus: A CellTox Green Cytotoxicity Assay to monitor cytotoxicity in HEK293 cells - 24 hour (AID 1224875). For activity change: series mostly up to about 77 µM. Note: nearly all actives have a fitted effect of over 45% in size. Note: potency is the fitted concentration of half-maximal effect. An outline of the steps: as §3

Structures are written as SMILES. “And” between values parts separate entries of the source, which are not always exact repeats. Equal values may be shown once. Results filed as inconclusive are left out. Some structures have more than one record in an assay (separate samples or runs), and their calls can disagree. The source made the active and inactive calls. Calls come from the whole dose curve; as a rule, active = well fitted curve in the direction sought with a large enough effect in the repeat runs; inconclusive = weak or mixed curves; inactive = no such curve, though single readings can be large; an effect the other way counts as inactive or inconclusive.
% is set by controls: 0 for no effect and ±100 for the full control effect.

Take `O=C(O)c1ccc(Cl)c(Cl)c1`: the Potency entry in assay [1], in assay [3], in [4], in assay [5], in assay [6] and in assay [7] was “inactive” each time. Moreover, the Potency entry in assay [8] and in [9] was “inactive” throughout. Moreover, the max response in assay [2] was 2.99% (inactive).

Take `O=C(c1ccc(F)cc1)C1CCN(CCn2c(=O)[nH]c3ccccc3c2=O)CC1`: the Potency result in [1], in assay [3], in assay [4], in assay [5], in assay [7] and in [8] was “inactive” throughout. Also, in [2], the Potency is 9.52 µM (active).

For the molecule `C=C(C)C(=O)OCC(O)COc1ccc(C(C)(C)c2ccc(OCC(O)COC(=O)C(=C)C)cc2)cc1` (stereo unspecified), the Potency in assay [1] is 19.5 µM (active); in assay [2], 13.8 µM (active); in assay [4], 21.9 µM (active); in assay [6], 43.6 µM (active). Also, the Potency entry in [3], in [5], in assay [7], in assay [8] and in [9] was “inactive” each time.

As for `N#CSc1ccc(N)c([N+](=O)[O-])c1`, the Potency result in assay [1], in assay [3], in assay [4], in assay [7], in assay [8] and in [9] was “inactive” throughout. In assay [2], the Potency is 49.3 µM (active).

On to `C1CCCC1`, for which the Potency entry in assay [1], in [3], in assay [4], in assay [6], in [7] and in [8] was “inactive” each time. In addition, the Potency result in assay [9] is “inactive”. Also, the max response in assay [2] is -2.57% (inactive).

As to `Oc1ccc2cc(SSc3ccc4cc(O)ccc4c3)ccc2c1`, the Potency result in assay [1], in assay [3], in assay [4], in assay [5], in assay [7] and in assay [9] was “inactive” each time. Moreover, the Potency is 55 µM (active) in assay [2]; “inactive and 21.9 µM (active)” in assay [6]; 43.7 µM (active) and 19.5 µM (active) in [8].

With `CC[C@@]1(O)C(=O)OCc2c1cc1n(c2=O)Cc2c-1nc1ccccc1c2/C=N/OC(C)(C)C`, the Potency result in [1], in assay [10], in assay [7], in assay [8] and in [9] was “inactive” throughout. In addition, the values for the Potency in assay [2], in [5] and in assay [6] were 0.0239 µM (active), 0.848 µM (active) and 1.07 µM (active), respectively.

Take `CN(C)C(=O)C1(N2CCCCC2)CCN(CC[C@@]2(c3ccc(Cl)c(Cl)c3)CN(C(=O)c3ccccc3)CCO2)CC1`: the Potency in assay [1] is 45.8 µM (active); in [2], 11.5 µM (active); in assay [3] it was 40.8 µM (active); in assay [4], 18.2 µM (active); in assay [5], 20.4 µM (active); in assay [6] it was 20.4 µM (active). In addition, in [8], the Potency is 32.4 µM (active). The Potency entry in [7] and in assay [9] was “inactive” each time.

As for `CCCCCCCCCCCCCCCC[N+](C)(C)CCN(Cc1ccc(OC)cc1)c1ncccn1`, the Potency was 10.7 µM (active) in assay [1]; 0.952 µM (active) in assay [2]; 9.52 µM (active) in assay [3]; 6.01 µM (active) in assay [4]; 6.74 µM (active) in assay [5]; 6.01 µM (active) in [6]. Moreover, the Potency in [8] was 9.52 µM (active). Besides, the Potency result in [7] and in assay [9] was “inactive” throughout.

In the case of `CCCC/C=C/CCCCO`, the Potency entry in [1], in [3], in assay [4], in assay [5], in assay [6] and in assay [7] was “inactive” in each case. For the same molecule, the Potency entry in [8] and in assay [9] was “inactive” each time. For the same molecule, the max response in assay [2] was 5.87% (inactive).

For the molecule `CCOc1ccc2nc3cc(N)ccc3c(N)c2c1`, the Potency entry in assay [1], in [3], in [7] and in [9] was “inactive” each time. Besides, the Potency was 13.4 µM (active) in assay [2], 8.49 µM (active) in [4], 23.9 µM (active) in assay [5] and 6.01 µM (active) in assay [6].

Consider `Nc1ccc2cc(S(=O)(=O)O)cc(O)c2c1N=Nc1ccccc1C(F)(F)F`, for which the Potency entry in [1], in [3], in assay [4], in assay [5], in assay [6] and in [7] was “inactive” throughout. Also, the Potency result in assay [8] and in [9] was “inactive” each time. The max response in assay [2] was 0.853% (inactive).

For `O=c1c(-c2ccccc2)c1-c1ccccc1`, the Potency in assay [1] was 23.9 µM (active); in assay [10] it was 5.35 µM (active); in assay [4], 15.1 µM (active); in assay [5], 10.7 µM (active); in assay [6] it was 10.7 µM (active); in assay [8] it was 5.35 µM (active). The Potency entry in assay [3], in assay [7] and in assay [9] was “inactive” throughout.

`Nc1c(Cl)cc(Cl)cc1Cl`: the Potency result in assay [1], in assay [4], in assay [7] and in [9] was “inactive” each time. Moreover, the max response in [2] was -15.4% (inactive).

In the case of `CNC(=O)c1ccccc1`, the Potency entry in assay [1], in [10], in [3], in assay [4], in assay [5] and in [6] was “inactive” in each case. For the same molecule, the Potency result in [7], in assay [8] and in [9] was “inactive” each time.

For the molecule `COC(=O)c1cc(Cl)ccc1OC`, the Potency result in assay [1], in assay [10], in assay [3], in assay [4], in assay [5] and in assay [6] was “inactive” throughout. In addition, the Potency entry in assay [7], in [8] and in assay [9] was “inactive” each time.

For the molecule `Cc1cc(O)c(C(C)(C)C)cc1Sc1cc(C(C)(C)C)c(O)cc1C`, the Potency in assay [1] was 43.6 µM (active); in [2], 21.8 µM (active); in [4], 48.9 µM (active); in [6], 48.9 µM (active); in [8], 54.8 µM (active). Besides, the Potency entry in [7] and in assay [9] was “inactive” in each case.

In the case of `C[n+]1cc2c3c(ccc2c2ccc4cc5c(cc4c21)OCO5)OCO3`, the Potency was 0.737 µM (active) in [1]; 0.737 µM (active) in assay [10]; 0.585 µM (active) in assay [3]; 0.928 µM (active) in [4]; 0.522 µM (active) in [5]; 0.657 µM (active) in assay [6]. In assay [8], the Potency was 0.465 µM (active). Further, the activity change, negative = cytotoxicity in assay [7] is -2.48% [at 15.8 µM] (inactive). Moreover, the cytotoxicity in assay [9] is -26.7% [at 15.8 µM] (inactive).

For the molecule `N#CC1(c2ccc(F)cc2)CCC(=O)CC1`, the Potency result in assay [1], in [4], in [5], in assay [6], in [7] and in [8] was “inactive” throughout. Moreover, in assay [9], the Potency entry was “inactive”. Moreover, in assay [2], the max response is 6.72% (inactive).

With `CC(NN)c1ccccc1` (stereo unspecified), in assay [1], the viability change, negative = cytotoxic was -0.527% [at 15.8 µM] (inactive). The activity change in [10] was -7.33% [at 15.8 µM, stronger effect = higher value] (inactive). Besides, the cytotoxicity increase in [3] is -2.37% [at 15.8 µM] (inactive); in assay [6], 0.373% [at 15.8 µM] (inactive); in assay [8] it was -15.1% [at 15.8 µM] (inactive). In [4], the activity change, negative = cytotoxic was 1.72% [at 15.8 µM] (inactive). Besides, the cytotoxicity in assay [5] was -5.39% [at 15.8 µM] (inactive); in assay [9], -2.26% [at 15.8 µM] (inactive). Also, the activity change, negative = cytotoxicity in [7] is -4.11% [at 15.8 µM] (inactive).

For the origin of these results see PubChem BioAssay (Tox21).
